Screening results deposited in PubChem by several laboratories.
This is a sample that favours compounds with a hit; in the whole collection about 1.8% have one here.
PTK2B oligo ant – antagonists of Pyk2 self-association, primary screen, Q293 cells, FERM NanoBiT luminescence, HTS. stronger effect = lower value. z-score (the deposit names both 25 µM and 10 µM). AID 1347419, 2020. actives 0.83% (n = 99,000);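 active = Z-score of -3 or lower, scaled per plate to the spread of control and sample wells; inactive = z-score above -3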;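 also: negative z-score means lost luminescence so less FERM oligomerization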
Mac1 fbg enh – enhancers of CD11b/CD18 adhesion to fibrinogen, primary screen, K562 cells, luminescence | ATPlite luminescence | activation, % at 10 µM | actives 0.07% (n = 93,000) | Integrin beta-2 (Homo sapiens) + Integrin alpha-M (Homo sapiens), P05107+P11215;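 active = 10 µM primary screen giving 50% or more activity, confirmed by 40% or more on retest at that dose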
Target sequence (P05107 whole entry, looked up, other chains not shown): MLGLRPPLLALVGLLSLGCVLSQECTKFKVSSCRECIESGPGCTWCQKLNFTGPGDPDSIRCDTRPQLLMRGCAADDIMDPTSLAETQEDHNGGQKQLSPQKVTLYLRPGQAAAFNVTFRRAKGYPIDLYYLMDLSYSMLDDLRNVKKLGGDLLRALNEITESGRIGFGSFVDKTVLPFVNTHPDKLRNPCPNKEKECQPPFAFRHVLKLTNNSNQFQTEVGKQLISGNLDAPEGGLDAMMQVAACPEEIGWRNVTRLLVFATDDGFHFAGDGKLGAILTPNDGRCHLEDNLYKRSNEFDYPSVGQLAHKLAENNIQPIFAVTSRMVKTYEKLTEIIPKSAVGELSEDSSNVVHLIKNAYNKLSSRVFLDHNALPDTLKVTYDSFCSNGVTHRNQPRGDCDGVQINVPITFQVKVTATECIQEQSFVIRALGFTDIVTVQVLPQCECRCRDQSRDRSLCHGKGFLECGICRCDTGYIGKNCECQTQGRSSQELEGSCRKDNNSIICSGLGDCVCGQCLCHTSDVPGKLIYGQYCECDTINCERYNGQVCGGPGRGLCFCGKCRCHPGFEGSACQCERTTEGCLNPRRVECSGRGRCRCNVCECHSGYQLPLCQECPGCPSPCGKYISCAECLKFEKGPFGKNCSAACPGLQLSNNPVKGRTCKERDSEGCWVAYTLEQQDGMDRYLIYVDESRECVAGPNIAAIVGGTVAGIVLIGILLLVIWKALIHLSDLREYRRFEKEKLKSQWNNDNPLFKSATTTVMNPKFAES
FAK blocker – FAK kinase inhibitors, primary screen, biochemical; Focal adhesion kinase 1 (Homo sapiens), Q05397; biochemical FAK kinase activity assay; inhibition, %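 (tested at 7 µM)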; actives 0.84% (n = 97,000); AID 727, 2007; in the data active = inhibition above about 19%;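 also: 0% = DMSO and 100% = reference compound high control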
Mac1 fbg inh – inhibitors of CD11b/CD18 adhesion to fibrinogen, primary screen, K562 cells, luminescence | Integrin beta-2 (Homo sapiens) + Integrin alpha-M (Homo sapiens), P05107+P11215 | actives 0.54% (n = 93,000) | inhibition, % at 10 µM | ATPlite luminescence; Mn2+ added to activate the integrin;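 active = primary inhibition of 50% or more at 10 µM, then 40% or more on retest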
Active calls of the source: *; · = no result shown.

SMILES | PTK2B oligo ant | Mac1 fbg enh | FAK blocker | Mac1 fbg inh
N#C/C(=C\c1ccc(N2CCCC2)c([N+](=O)[O-])c1)c1nc2ccccc2[nH]1 | -2.8 | 113* | 13 | 3
CN(C)c1ccc(C=C(c2nnnn2-c2ccccc2)c2nnnn2-c2ccccc2)cc1 | · | -2 | · | -10
CCC(C)(C)n1nnnc1C(c1ccncc1)N1CCC(Cc2ccccc2)CC1 (stereo not drawn) | -3.1* | -4 | 3 | -1
Cc1ccc(C(=O)Nc2cccc(N(C)S(C)(=O)=O)c2)cc1S(=O)(=O)Nc1ccccc1 | -3.1* | -4 | -4 | 4
Cc1cc(C)n(-c2nc(Nc3ccccc3C(F)(F)F)nc(-n3nc(C)cc3C)n2)n1 | -3.5* | · | 0 | ·
N#CCCn1cc(/C=N/O)c(-c2ccc(-c3ccccc3)cc2)n1 | -4.1* | 0 | 13 | -6
Cn1c(=O)c2c(nc(NCc3ccco3)n2C/C=C/c2ccccc2)n(C)c1=O | -3* | -2 | · | 0
Cc1sc(N/N=C/c2cccs2)nc1-c1ccccc1 | · | -2 | · | 8
O=C(O)c1ccccc1OCCOc1ccccc1C(=O)O | 0.91 | 3 | 8 | -25
COc1ccc(C2N(S(=O)(=O)c3ccccc3)CCN2S(=O)(=O)c2ccc(C)cc2)cc1 (stereo not drawn) | 0.18 | -3 | 0 | 11
COc1ccc(-c2nc3c(c(=O)[nH]c(=O)n3Cc3ccccc3)n2Cc2ccccc2)cc1 | -3.1* | -9 | 4 | 18
CCc1nnc(NC(=O)c2ccc(Cl)c(S(=O)(=O)N3CCc4ccccc43)c2)s1 | -2.8 | -2 | 0 | 86*
O=C(Nc1ccc(Cc2ccncc2)cc1)C1CC1 | 0.41 | 14 | -2 | -24
CCCCc1ccc(C2C(C#N)=C(N)SC(N)=C2C#N)s1 | · | -11 | 0 | 100*
O=C(CCSc1ccccc1)Nc1nc2c(s1)COc1ccccc1-2 | · | -3 | 2 | 31
COc1ccccc1-n1cnc2cc(NS(=O)(=O)c3ccc(Br)cc3)ccc21 | -3.3* | 0 | 2 | 1
CCCCC1C(C#N)=C(C)NC2=C1C(=O)CC(C)(C)C2 (stereo not drawn) | -0.88 | -6 | 3 | 0
Cc1cc(C(=O)CSc2nc3ccc(Cl)cc3[nH]2)c(C)n1CC1CCCO1 (stereo not drawn) | -0.01 | -6 | 0 | 83*
Cc1ccc(Cl)cc1N1CCN(C(=O)c2cc3c(=O)n(C)c4ccccc4c3n2C)CC1 | · | -7 | 1 | 86*
O=C(NCC(c1cccs1)N1CCOCC1)c1ccccc1NS(=O)(=O)c1cc([N+](=O)[O-])ccc1Cl (stereo not drawn) | · | -9 | · | 85*
O=C(/C(C=Nc1ccc(Br)cc1)=C(/O)c1ccco1)C(F)(F)F | · | 2 | · | 16
CCC(C)C(NS(=O)(=O)c1ccc(C)cc1)C(=O)Oc1ccc2c3c(c(=O)oc2c1)CCC3 (stereo not drawn) | 0.2 | 1 | 0 | -10
CCCCOC(=O)Cn1c(=N)n(CCN2CCOCC2)c2ccccc21 | -0.16 | · | 0 | ·
Cn1c(C(=O)NC2CCCC2)cc2c(=O)n(C)c3ccccc3c21 | · | -1 | 6 | -16
c1ccc2c(c1)OCC(CNc1ncnc3sccc13)O2 (stereo not drawn) | · | -8 | · | 100*
SMILES | PTK2B oligo ant | Mac1 fbg enh | FAK blocker | Mac1 fbg inh
O=[N+]([O-])c1ccc2nc(-c3ccc(Cl)cc3)n(OCc3ccccc3)c2c1 | -3.1* | -1 | 2 | -9
O=C(COc1ccc(Cl)cc1Cl)Nc1ccccn1 | 0.09 | -10 | 0 | 99*
O=C(/C=C/c1ccccc1)C1C(=O)c2ccccc2C1=O | · | -7 | · | 87*
CC(=O)c1sc(NC(=O)C=C(C)C)nc1C | 0.46 | 2 | -3 | -10
O=C(Nc1cc(C(F)(F)F)ccc1Cl)C(Sc1nnc(-c2cccs2)o1)c1ccccc1 (stereo not drawn) | · | -8 | · | 100*
COC(=O)c1c(C)[nH]c(C(=O)CSc2ccc(Cl)cc2)c1C | 1.1 | 1 | -2 | 14
O=C(Nc1cccc(-c2cc3ccccc3oc2=O)c1)c1ccc(Br)o1 | -0.79 | · | 3 | ·
O=C1OC(c2ccc3c(c2)OCO3)N(C(=O)c2ccc(Cl)c(Cl)c2)c2ccccc21 (stereo not drawn) | -3.2* | -5 | 2 | 1
Cc1cc(NS(=O)(=O)c2ccc(Nc3nc(-c4sc(NC(=O)c5ccccc5)nc4C)cs3)cc2)no1 | · | -5 | -1 | 79*
COC(=O)c1nn(-c2ccccc2)c(-c2ccccc2)c1C(=O)c1ccccc1 | -3.3* | · | -1 | ·
COc1ccc(OC)c(S(=O)(=O)Nc2ccc(Oc3ccccc3)cc2)c1 | -3.6* | -5 | 1 | 47
COc1cc(-c2nc(-c3ccccc3)c(-c3cccs3)[nH]2)cc(OC)c1OC | -3* | 6 | 4 | 10
Cc1nc2ccc(C(=O)OCc3ccccc3Br)cc2nc1C | 0.13 | -4 | -2 | -7
COc1ccccc1-c1nn2c(-c3ccccc3Cl)nnc2s1 | · | 2 | · | -4
Cc1noc(C)c1CSCC(=O)N1CCN(c2ccc([N+](=O)[O-])cc2)CC1 | 0.76 | -4 | 0 | 31
COC(=O)C1=CNC=C(C(=O)OC)C1c1ccccc1Cl | -2.1 | -2 | 14 | -6
CCc1nc2c(cnn2-c2ccc(F)cc2)c(=O)n1-c1ccc(N2CCC(C)CC2)cc1 | · | -4 | 1 | 76*
Cc1csc(NC(=O)c2cc(-c3ccccc3)nc3ccccc23)n1 | · | 8 | · | -8
O=C(Nc1cccnc1)C1(c2ccc(Cl)cc2)CCCC1 | -0.49 | -1 | 0 | -9
O=c1ccc(NS(=O)(=O)c2ccccc2)cn1Cc1ccc(Cl)c(Cl)c1 | -0.37 | · | 5 | ·
Cn1c(Oc2ccccc2NCc2cc(Br)ccc2O)cc(=O)n(C)c1=O | -3.1* | · | 0 | ·
CN(C)S(=O)(=O)Oc1ccsc1C(=O)Nc1cccc(Cl)c1 | -0.92 | · | -2 | ·
COc1cc(S(=O)(=O)N2CCN(c3ccccc3F)CC2)ccc1Cl | -3* | -6 | · | 43
O=C(c1ccccc1)C1C(=O)c2ccccc2C1=O | 1.3 | -3 | -3 | 8
Cc1oc2cc(O)cc(O)c2c(=O)c1-c1ccc2c(c1)OCCCO2 | -3.4* | 3 | -3 | 12
SMILES | PTK2B oligo ant | Mac1 fbg enh | FAK blocker | Mac1 fbg inh
O=C1Nc2ccccc2/C1=C\c1cccn1-c1ccc(OC(F)(F)F)cc1 | -2.2 | -1 | -3 | -8
CC1CCc2c(sc3nc(CN4CCOCC4)nc(NS(=O)(=O)c4cccc([N+](=O)[O-])c4)c23)C1 (stereo not drawn) | 5.4 | -6 | -2 | 67*
CCOC(=O)c1cc(-c2ccccc2)sc1NC(=O)C(C)N1C(=O)c2ccccc2C1=O (stereo not drawn) | · | 2 | · | -12
Cc1nnc(SCc2cnc(-c3ccc(C(C)C)cc3)s2)n1C | -1.9 | -6 | -1 | 70*
COc1ccc(OC)c(-c2cc(C(=O)Nc3sc4c(c3C#N)CCC(C)C4)c3ccccc3n2)c1 (stereo not drawn) | -1.1 | 93* | 3 | -10
Cc1ccc2c(c1)NC(=O)c1cccnc1N2 | -0.96 | · | 12 | ·
Nc1nc2n(n1)C(c1cccs1)CC(c1ccc(Br)cc1)N2 (stereo not drawn) | -3.2* | -2 | 2 | 4
COc1ccc(NC2CS(=O)(=O)CC2NCc2ccccc2)cc1 (stereo not drawn) | 1 | · | -3 | ·
O=C(Nc1ccc2c(c1)oc1ccccc12)c1ccc2c(c1)OCO2 | 0.38 | 18 | 1 | -12
